Screening results deposited in PubChem by National Center for Advancing Translational Sciences (NCATS).
This is a sample that favours compounds with a hit; in the whole collection about 19% have one here.
HT1080 IDH1KD tx: qHTS for induction of synthetic lethality in tumor cells producing 2HG: qHTS for the HT-1080-IDH1KD cell line | HT-1080 IDH1 knockdown viability, ATP luminescence, 48 h | Potency, µM (highest dose often 46.1 µM), inactives show at the highest dose activity, negative = toxicity, actives largely listed as cytotoxic | hit rate 2% among 360,000 | AID 686971, 2013;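 further: potency means the concentration at half of the fitted maximal effect; 0% = DMSO wells and -100% = cell-free medium wells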
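After a 2 h attachment period, IDH1KD HT-1080 cells took pin-transferred compound for 48 h at 37 °C; ATP-based luminescence after 10 min room-temperature reagent incubation reported viability.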
TDP1 cell noCPT: qHTS for Inhibitors of human tyrosyl-DNA phosphodiesterase 1 (TDP1): qHTS in cells in absence of CPT; DT40 Tdp1-/- hTDP1 cells, no CPT, ATP luminescence, 48 h; Potency, µM (series often up to 46.2 µM), inactives show at the highest dose activity change, negative = growth inhibition, actives largely listed as inhibitors; hit rate 15% among 420,000; further: potency means the concentration at half of the fitted maximal effect; nearly all actives have a fitted effect of over 55% in size
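Growth of hTDP1-complemented DT40 Tdp1-knockout cells is measured by ATP luminescence after at least 48 hr compound exposure at 37 °C, with DMSO substituting for the 20 nM CPT used in the parallel screen.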
DT40 TDP1 CPT: qHTS for Inhibitors of human tyrosyl-DNA phosphodiesterase 1 (TDP1): qHTS in cells in presence of CPT; chicken DT40 Tdp1-/-;hTDP1 cells + 20 nM CPT, ATP luminescence, 48 h; Potency, µM (top dose mostly 46.2 µM), for inactives: at the highest dose activity change, negative = growth inhibition, usual class: inhibitors; hit rate 12% among 420,000; further: potency means the concentration at half of the fitted maximal effect; nearly all actives have a fitted effect of over 55% in size
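Chicken DT40 Tdp1-/- cells stably complemented with human TDP1 were seeded at 400 cells/well in medium containing 20 nM camptothecin, exposed to pin-transferred compounds, and grown at 37 °C for at least 48 hr. Viability was read as ATP luminescence.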
HT1080NT lethal: qHTS for induction of synthetic lethality in tumor cells producing 2HG: qHTS for the HT-1080-NT fibrosarcoma cell line. hit rate 1.6% among 360,000. Potency, µM (series often up to 46.1 µM), without a hit: top-dose activity, negative = less viability, most hits filed as cytotoxic. HT-1080-NT fibrosarcoma viability, CellTiter-Glo ATP luminescence, 48 h. AID 686970, 2013;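 further: NT is the 2HG producing partner of a matched IDH1 knockdown line; potency means the concentration at half of the fitted maximal effect; 0% = DMSO-treated cells and -100% = media-only wells without cells; nearly all actives have a fitted effect of over 55% in size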
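Toxicity toward the 2HG-producing NT line was scored as %Activity, normalised to DMSO and no-cell wells, from CellTiter-Glo luminescence after 48 hours' treatment.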
IL1B secr inh: qHTS for Inhibitors of Inflammasome Signaling: IL-1-beta AlphaLISA Primary Screen; activity change, % at 57.5 µM; AID 743279, 2014; hit rate 4.7% among 360,000; THP-1 LPS/ATP IL-1B secretion, AlphaLISA, 16 h; stronger effect = lower value; in the data active means activity change below about -50%; inconclusive means mostly about -30% to -49%
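THP-1 cells pretreated 1 hr with compounds (up to 57.5 uM final), then stimulated with LPS (250 ng/mL final) plus ATP (1.25 mM final); secreted IL-1B measured by AlphaLISA after 16 hr, decreased signal indicating inhibition.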
Active calls of the source: *; ? = inconclusive; . = not tested or not shown; [ ] = another dose, or the depositor's remark. Unless noted, the call rests on the fitted dose curve; in most records, active means well fitted curve in the direction sought with a large enough effect; inconclusive means small, poorly fitted or top-dose-only effect, or another doubt; inactive means no such curve, though single readings can be large; an effect the other way counts as inactive or inconclusive. Unless noted, on the % scale 0 is the no-effect control and ±100 the full control effect.

SMILES	HT1080 IDH1KD tx	TDP1 cell noCPT	DT40 TDP1 CPT	HT1080NT lethal	IL1B secr inh
CC(NC(=O)c1ccco1)C12CC3CC(CC(C3)C1)C2 (centres undefined)	-14%	-6%	?	-2%[9.24 µM]	0
O=C(NC1CC1)c1cccc2c1C(=O)c1ccc(N3CCC(N4CCCCC4)CC3)cc1S2(=O)=O	18%	-27%	-2%	2%	1
COc1ccc(NC(=O)[C@H](Cc2ccccc2)N2Cc3ccccc3C2=O)cc1OC	.	-17%	-7%	.	.
Cc1cn([C@H]2C[C@H](O)[C@@H](CNCC3=Cc4cc(O)ccc4OC3)O2)c(=O)[nH]c1=O	-1%	-14%	-1%	-2%	-21
COc1ccc(S(=O)(=O)N2CCOC23CCN(S(=O)(=O)c2cccs2)CC3)cc1	9%	16µM*	13µM*	7%	1
CCOC(=O)C1=CCN(S(=O)(=O)c2ccccc2F)C1c1cccc(F)c1 (centres undefined)	-10%	?	?	12%	53
COc1ccc(Cl)cc1NC(=O)c1c(NCc2cccs2)sc2c1CCC(C)C2 (centres undefined)	.	13µM*	?	.	.
COc1ccc(-c2cnc3n2CCCCC3)cc1	-6%	23µM*	?	0%	-14
Cc1ccc(NC(=S)Nc2ccc(F)cc2)cc1C	0%	?	?	-3%	-58*
COc1cc(C#N)ccc1OC(=O)c1cccc(S(=O)(=O)N2CCN(C)CC2)c1	-6%	-7%	-1%	-2%	-7
COc1cc2ccccc2cc1C(=O)Nc1nccs1	-15%	?	15µM*	-18%	-1
COc1cc2c(cc1OC)CN(C(=O)c1ccc(Cl)c(S(=O)(=O)N3CCCC3)c1)CC2	0%	?	23µM*	-8%	?
CCc1ccccc1N1CC(C(=O)Nc2cc(S(=O)(=O)N3CCCC3)ccc2Cl)CC1=O (centres undefined)	16%	15µM*	?	0%	15
O=C(Nc1ccccc1[N+](=O)[O-])C1COc2ccccc2O1 (centres undefined)	0%	0%	2%	2%	10
COc1ccc(C(CNC(=O)c2cc3c(s2)CCC(C)C3)N2CCOCC2)cc1 (centres undefined)	-11%	?	23µM*	0%	-12
COc1ccc(-c2sc(Nc3ccccc3)n[n+]2-c2ccc(F)cc2)c(C)c1C	-25%	10µM*	7.3µM*	?	-11
O=C1c2ccccc2C(=O)N1CCCCN(C(=O)c1cc2ccccc2oc1=O)c1ccc(F)cc1F	2%	?	?	-10%	-30
COc1ccc(-c2[nH]ncc2CNCCc2ncccc2C)cc1F	0%	-25%	-3%	0%	-8
CC(=O)c1ccc2cccc3c2c1N=CN3C	-14%	-12%	-4%	0%	-59*
O=C(NCc1ccco1)C1CCN(c2nc3ccccc3n2Cc2ccccc2F)CC1	-9%	?	16µM*	11%	?
COc1ccc(CN2C(=O)CCC2(C)c2nnnn2-c2c(C)cccc2C)cc1OC (centres undefined)	2%	18µM*	16µM*	8%	0
O=C(Nc1ccccc1N1CCCC1)c1ccc([N+](=O)[O-])cc1Cl	9%	?	?	15%	20
Cc1ccc(S(=O)(=O)N2CCOCC2)cc1C(=O)NC(=S)N1CC(C)OC(C)C1 (centres undefined)	5%	3%	4%	0%	13
COc1cccc(C2(c3cccc(OC)c3)CC2C(=O)Nc2ccccc2Cl)c1 (centres undefined)	21µM*	23µM*	?	?	11
c1ccc(-c2sc3ccccc3c2-c2ccc(OCCN3CCCCC3)cc2)cc1	2%	?	?	-2%	-8
SMILES	HT1080 IDH1KD tx	TDP1 cell noCPT	DT40 TDP1 CPT	HT1080NT lethal	IL1B secr inh
NC(=S)Nc1cccc2[nH]ccc12	5%	-10%	9%	9%	17
CC1(C)COC(c2ccc3c(c2)OCO3)OC1	8%	-9%	9%	-2%	15
Cc1cc(C(=O)CSc2nc3ccccc3[nH]2)c(C)n1Cc1ccco1	?	5.8µM*	8.2µM*	?	-18
COc1ccc(OC)c(C(=O)c2ccc(C(=O)Nc3cccc4ccccc34)cc2)c1	1%	?	-28%	-2%	9
CN(C)S(=O)(=O)N1CCC(Oc2ccc(C(=O)N3C[C@H]4CC[C@H]3C4)cc2)CC1	-18%	21µM*	12µM*	?	12
Cc1ccc(Sc2sc(=O)n(C)c2S(=O)(=O)c2ccc(C)cc2)cc1	4%	21µM*	?	16%	4
COc1cc(/C=N/NC(=O)c2ccccc2Cl)ccc1Oc1ccc([N+](=O)[O-])cn1	-20%	?	?	-23%	17
COc1ccc(CCNc2nc3ccccc3n3cnnc23)cc1OC	8%	?	-26%	13%	-4
Nc1nc(Nc2cccc(Cl)c2)sc1C(=O)c1ccc(F)cc1	.	23µM*	18µM*	.	.
COc1ccc(C(=O)C[n+]2ccc(N(C)C)cc2)cc1	?	16µM*	?	-9%	22
Cc1cccc(-c2ccc3[nH]c4c(c3c2)CCN2C[C@@H]([C@H](C)O)[C@@H](N(C)C(=O)Nc3ccc(F)cc3)C[C@@H]42)c1	?	18µM*	16µM*	21µM*	-23
O=C(c1ccc2c(c1)OCO2)C1CCCN(Cc2ccc3cccc(F)c3n2)C1 (centres undefined)	1%	21µM*	?	1%	-28
CC1CCCCN1CCCNC(=O)c1ccc2c(c1)sc1nc(-c3ccc(F)cc3)cn12 (centres undefined)	.	3.3µM*	2.3µM*	.	.
O=C(Cc1ccccc1F)Nc1ccc(SC(F)F)cc1	-5%	?	?	-3%	-55*
O=C(Nc1ccc(F)cc1F)N1CCC(c2nc3ccccc3o2)CC1	4%	-25%	7%	6%	0
Cc1n[nH]c(C)c1CS(=O)(=O)c1ccccc1	-21%	-12%	7%	-6%	-19
O=C1C2C3CCC(C3)C2C(=O)N1c1ccc2ccccc2c1 (centres undefined)	-1%	9%	-9%	9%	0
COc1ccccc1N1CCN(S(=O)(=O)c2ccc3nc(-c4ccccc4)[nH]c3c2)CC1	-6%	21µM*	?	-6%	?
COc1ccc(-n2cnc3cc([N+](=O)[O-])ccc32)cc1	14%	-17%	2%	7%	-29
O=C(Nc1nc2ccccc2s1)C1CCN(C(=O)c2ccco2)CC1	-2%	15µM*	?	?	?
CCCNC(=O)c1csc(Nc2cccc3ccccc23)n1	5%	?	?	-5%	12
NC(N)=NN=Cc1ccnc2ccccc12	-14%	?	15µM*	-8%	-104*
